Inconclusive results are not listed. A call without a number means that no potency is given here. The source made the active and inactive calls. Unless noted, calls come from the whole dose curve; as a rule, active = well fitted curve in the direction sought with a large enough effect in the repeat runs; inconclusive = weak or mixed curves; inactive = no such curve, though single readings can be large; an effect the other way counts as inactive or inconclusive.
Columns and labels:
[1] = qHTS assay for small molecule agonists of the p53 signaling pathway (AID 651631; calls by dose curve; note: nearly all actives have a fitted effect of over 15% in size; note: potency is the fitted concentration of half-maximal effect)
Method in brief: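 Readout was fluorescence from the LiveBLAzer FRET substrate, applied for 2 h at room temperature after 16 h compound exposure at 37 °C. Cells were the p53RE-bla HCT-116 line, with beta-lactamase driven by p53 response elements.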

[2] = qHTS assay for small molecules that induce genotoxicity in human embryonic kidney cells expressing luciferase-tagged ATAD5 - cell viability (AID 651634; calls by dose curve; note: nearly all actives have a fitted effect of over 25% in size; note: potency is the fitted concentration of half-maximal effect)
Method in brief: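 HEK293T ATAD5-luc cells, 2,000/well; compound 15.5 hr, 37C/5% CO2; CellTiter-Fluor 30 min, 37C; fluorescence read.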

[3] = qHTS assay for small molecule disruptors of the mitochondrial membrane potential - cell viability (AID 720634; calls by dose curve; note: nearly all actives have a fitted effect of over 20% in size; note: potency is the fitted concentration of half-maximal effect)
Method in brief: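 Luminescence from CellTiter-Glo (ATP content) gave viability in HepG2 cells, read in the same wells as the MMP dye assay after 1 hr compound exposure at 37 C.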

[4] = qHTS assay for small molecule disruptors of the mitochondrial membrane potential (AID 720635); note: potency is the fitted concentration of half-maximal effect
Method in brief: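 Mitochondrial membrane potential tracked with Mito-MPS dye, red aggregates (ex 540/em 590 nm) against green monomers (ex 490/em 535 nm). Compound treatment 1 hr at 37C, dye 30 min in HepG2.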

[5] = qHTS assay to test for compound auto fluorescence at 535 nm (green) in HepG2 cells (AID 720675)
[6] = qHTS assay to test for compound auto fluorescence at 460 nm (blue) in HEK293 cells (AID 720678)
Method in brief: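 Cells were seeded and left to adhere for 4-5 hr at 37C. Compounds were then pin-transferred. After an overnight incubation at 37C under 5% CO2, intrinsic fluorescence at 405/460 nm was measured and referenced to triamterene.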

[7] = qHTS assay to test for compound auto fluorescence at 590 nm (red) in HEK293 cells (AID 720679)
Method in brief: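 Each well held 2,000 HEK293 cells in medium containing 10% dialyzed FBS. Following 4-5 hr attachment at 37C, 23 nL test compound or DMSO was added; plates sat overnight, and red fluorescence (540/590nm) was recorded.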

[8] = qHTS assay to test for compound auto fluorescence at 535 nm (green) in HEK293 cells (AID 720680)
[9] = qHTS assay to test for compound auto fluorescence at 460 nm (blue) in HEK293 cell free culture (AID 720681)
Method in brief: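 Blue fluorescence (Ex 405/Em 460 nm, triamterene-equivalent) was read immediately after pin transfer of compound or DMSO into medium (DMEM, 10% FBS) without cells.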

[10] = qHTS assay to test for compound auto fluorescence at 535 nm (green) in HEK293 cell free culture (AID 720682)
Method in brief: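 Compounds were pin-transferred into cell-free DMEM with 10% FBS, and green fluorescence was read at excitation 485 nm and emission 535 nm. Intensities were expressed as fluorescein-equivalent values.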

[11] = qHTS assay to test for compound auto fluorescence at 590 nm (red) in HEK293 cell free culture (AID 720683)
Method in brief: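 Red-channel autofluorescence of compounds in culture medium (DMEM, 10% FBS), no cells, measured at 540/590 nm. Rose Bengal sodium is the reference fluorophore for equivalence.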

[12] = qHTS assay to test for compound auto fluorescence at 590 nm (red) in HepG2 cell free culture (AID 720684)
Method in brief: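 Cell-free; medium MEM + 10% FBS; compound or DMSO added by pintool; read Ex 540/Em 590 nm; Rose Bengal sodium as red reference fluorophore.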

[13] = qHTS assay to test for compound auto fluorescence at 460 nm (blue) in HepG2 cell free culture (AID 720685)
Method in brief: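 Cell-free plates of MEM plus 10% FBS received 23 nL compound or DMSO vehicle; blue-channel (405/460 nm) intensity scored against triamterene as reference fluorophore.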

[14] = qHTS assay to test for compound auto fluorescence at 535 nm (green) in HepG2 cell free culture (AID 720686)
[15] = target: Glucocorticoid receptor (Homo sapiens) (UniProt P04150); test: qHTS assay to identify small molecule agonists of the glucocorticoid receptor (GR) signaling pathway (AID 720691; active = well fitted activation curve with a large enough effect in the signal ratio in the repeat runs, not every such curve was filed as active; the % refers to the signal ratio)
Chain of Glucocorticoid receptor (Homo sapiens) (P04150 whole entry, looked up): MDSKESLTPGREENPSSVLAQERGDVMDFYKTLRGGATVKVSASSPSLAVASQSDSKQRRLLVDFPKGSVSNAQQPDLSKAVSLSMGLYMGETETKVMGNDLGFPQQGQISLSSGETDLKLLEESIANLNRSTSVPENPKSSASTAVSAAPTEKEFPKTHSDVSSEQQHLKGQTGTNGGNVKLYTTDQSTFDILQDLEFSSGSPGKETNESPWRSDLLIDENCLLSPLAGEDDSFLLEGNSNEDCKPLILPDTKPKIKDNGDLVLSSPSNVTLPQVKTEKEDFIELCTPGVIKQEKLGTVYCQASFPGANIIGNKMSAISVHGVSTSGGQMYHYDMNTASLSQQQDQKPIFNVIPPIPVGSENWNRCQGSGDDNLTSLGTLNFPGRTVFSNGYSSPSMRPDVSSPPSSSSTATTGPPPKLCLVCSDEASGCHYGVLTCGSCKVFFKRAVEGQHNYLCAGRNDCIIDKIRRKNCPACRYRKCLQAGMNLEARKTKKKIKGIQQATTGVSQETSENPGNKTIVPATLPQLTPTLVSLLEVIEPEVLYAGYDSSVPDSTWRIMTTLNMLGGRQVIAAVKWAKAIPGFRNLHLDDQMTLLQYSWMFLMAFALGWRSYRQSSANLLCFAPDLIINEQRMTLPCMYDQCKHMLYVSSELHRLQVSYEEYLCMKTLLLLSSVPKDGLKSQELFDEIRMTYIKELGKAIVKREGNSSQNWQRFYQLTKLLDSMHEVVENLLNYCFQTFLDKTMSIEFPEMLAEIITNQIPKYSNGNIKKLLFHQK
Method in brief: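 HeLa GR-bla reporter line; cells pre-incubated 4 h, compound in DMSO 18 h at 37 C; LiveBLAzer B/G FRET substrate 2 h RT; fluorescence intensity read-out.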

[16] = target: Glucocorticoid receptor (Homo sapiens) (UniProt P04150); test: qHTS assay to identify small molecule antagonists of the glucocorticoid receptor (GR) signaling pathway (AID 720692; active = well fitted inhibition curve with a large enough effect in the signal ratio in the repeat runs, not every such curve was filed as active; the % refers to the signal ratio)
Method in brief: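 Read-out: beta-lactamase FRET substrate fluorescence, 2 h at room temperature, in HeLa cells stably carrying a GRE-driven bla reporter. Compounds were co-incubated with 5 nM dexamethasone agonist (final) for 18 h at 37 C.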

[17] = qHTS assay for small molecules that induce genotoxicity in human embryonic kidney cells expressing luciferase-tagged ATAD5 (AID 651632); note: nearly all actives have a fitted effect of over 15% in size
Method in brief: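 Luminescence read-out: after 16 hr compound exposure at 37C, ATAD5-luciferase HEK293T cells received Amplite, 30 min RT, then CCD imaging. A rise in signal marks genotoxic stress.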

[18] = qHTS assay to test for compound auto fluorescence at 590 nm (red) in HepG2 cells (AID 720674)
Method in brief: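 Red autofluorescence (Ex/Em 540/590 nm, Rose Bengal sodium equivalents) was measured in HepG2 cells, 2,000 per well in MEM plus 10% FBS, plated overnight at 37 C. Readings were taken 1 hr after adding 23 nL compound or DMSO, at 37 C and 5% CO2.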

[19] = qHTS assay to test for compound auto fluorescence at 460 nm (blue) in HepG2 cells (AID 720687)
Method in brief: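 Blue-channel autofluorescence (Ex/Em 405/460 nm, triamterene-equivalent) was measured after 1 hr compound exposure at 37 C, 5% CO2. Cells were HepG2, plated overnight at 37 C in MEM plus 10% FBS.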

[20] = qHTS assay for small molecule agonists of the p53 signaling pathway - cell viability (AID 651633; calls by dose curve; note: nearly all actives have a fitted effect of over 30% in size; note: potency is the fitted concentration of half-maximal effect)
Method in brief: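 Viability counter-read: CellTiter-Glo luminescence (30 min, room temperature) in the same p53RE-bla plates. These plates had been exposed to compounds for 16 h at 37 C.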

| Structure (SMILES) | Potency [1] | Potency [2] | Potency [3] | Potency [4] | outcome [5] | outcome [6] | outcome [7] | outcome [8] | outcome [9] | outcome [10] | outcome [11] | outcome [12] | outcome [13] | outcome [14] | outcome [15] | Potency [16] | Potency [17] | outcome [18] | outcome [19] | Potency [20] |
| --- | --- | --- | --- | --- | --- | --- | --- | --- | --- | --- | --- | --- | --- | --- | --- | --- | --- | --- | --- | --- |
| COC(N)=O | inactive | inactive | inactive | inactive | inactive | inactive | inactive | inactive | inactive | inactive | inactive | inactive | inactive | inactive | inactive | inactive |  |  |  |  |
| N#CCc1ccccc1 | inactive |  | inactive | inactive | inactive | inactive | inactive | inactive | inactive | inactive | inactive | inactive | inactive | inactive |  |  | inactive | inactive | inactive |  |
| N#C/C(N)=C(/N)C#N | inactive |  | inactive |  | inactive | inactive | inactive | inactive | inactive | inactive | inactive | inactive | inactive | inactive | inactive |  | inactive | inactive | inactive |  |
| CC(C)=CCOc1c2occc2cc2ccc(=O)oc12 | inactive | inactive | inactive |  | inactive | inactive | inactive | inactive | inactive | inactive | inactive | inactive | inactive | inactive |  |  | inactive |  | inactive |  |
| O=S1(=O)OC(c2cc(Br)c(O)c(Br)c2)(c2cc(Br)c(O)c(Br)c2)c2ccccc21 | inactive | 25 µM (active) | 28.1 µM (active) |  | inactive | inactive | inactive | inactive | inactive | inactive | inactive | inactive | inactive | inactive | inactive | inactive |  | inactive |  | 44.5 µM (active) |
| Cc1ccc(-c2c(Cl)nc(C#N)n2S(=O)(=O)N(C)C)cc1 | 15.3 µM (active) | inactive |  | 1.09 µM (active) | inactive | inactive | inactive | inactive | inactive | inactive | inactive | inactive | inactive | inactive | inactive |  | inactive | inactive | inactive |  |
| CCCCc1c(C)nc(NCC)nc1OS(=O)(=O)N(C)C | inactive | inactive |  | 21.7 µM (active) | inactive | inactive | inactive | inactive | inactive | inactive | inactive | inactive | inactive | inactive | inactive |  |  | inactive |  | inactive |
| O=C(O)c1ccccc1C(=O)Nc1cccc2ccccc12 | inactive | inactive | inactive |  | inactive | inactive | inactive | inactive | inactive | inactive | inactive | inactive | inactive | inactive |  |  | inactive |  | inactive |  |
| CC(=O)C(C)(C)C | inactive | inactive | inactive |  | inactive | inactive |  | inactive |  | inactive | inactive | inactive | inactive | inactive | inactive | inactive |  | inactive |  | inactive |
| C[N+](C)(C)CCCl | inactive | inactive | inactive |  | inactive | inactive |  | inactive | inactive | inactive | inactive | inactive | inactive | inactive | inactive |  |  | inactive | inactive | inactive |
| COC(=O)C(Cl)C(=O)OC | inactive | inactive | inactive | inactive | inactive | inactive | inactive | inactive | inactive | inactive | inactive | inactive | inactive | inactive | inactive | inactive |  | inactive | inactive | inactive |
| NCCCNCCCN | inactive | inactive | inactive |  | inactive | inactive |  | inactive |  | inactive | inactive | inactive | inactive | inactive | inactive |  |  | inactive | inactive |  |
| CCC(Br)(CC)C(=O)NC(N)=O | inactive | inactive | inactive | inactive | inactive | inactive | inactive | inactive | inactive | inactive | inactive | inactive | inactive | inactive |  |  |  | inactive | inactive | inactive |
| CCCCN(N=O)C(=N)N[N+](=O)[O-] | 62.4 µM (active) |  | inactive | inactive | inactive | inactive | inactive | inactive |  | inactive | inactive | inactive | inactive | inactive | inactive |  |  | inactive |  | inactive |

From PubChem BioAssay (Tox21)
